Only some compounds are listed: those with a hit (about 2.4% of all), similar ones and a draw of the others.
PLC-gamma1 inh: PLC-gamma1 (human) inhibition, primary screen. P19174. purified PLC-gamma1, fluorogenic substrate, fluorescence. inhibition, % at 12.2 µM. 370,000 tested, 0.84% active; in the data active means inhibition above about 9.5%
LEDGF integ inh: blocks HIV-1 LEDGF/p75-dependent DNA integration. 370,000 tested, 0.64% active. inhibition, % at 3.7 µM. AID 743269. TR-FRET IN-LEDGF/p75 DNA integration, Eu/Cy5;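 active means inhibition above the screen-wide mean plus 3 SD, cut at about 13% in these data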;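 further: signal is the Cy5 over europium emission ratio at 671 and 618 nm; 0% = plate median of compound wells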
MBD2 DNA inh: inhibitors of human MBD2 binding to methylated oligonucleotide | Q9UBB5 | TR-FRET | inhibition, % at 4.4 µM | 370,000 tested, 0.31% active; in the data active means inhibition above about 13%
PLCb3 inh: PLC-beta3 (human) inhibition, primary screen. Q01970. 370,000 tested, 0.18% active. inhibition, % at 12.2 µM. Purified PLC-beta3, fluorogenic substrate, fluorescence; in the data active means inhibition above about 11%;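 further: 0% = median of compound wells on plate and 100% = full blocker control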
Target sequence (Q01970 whole entry, looked up): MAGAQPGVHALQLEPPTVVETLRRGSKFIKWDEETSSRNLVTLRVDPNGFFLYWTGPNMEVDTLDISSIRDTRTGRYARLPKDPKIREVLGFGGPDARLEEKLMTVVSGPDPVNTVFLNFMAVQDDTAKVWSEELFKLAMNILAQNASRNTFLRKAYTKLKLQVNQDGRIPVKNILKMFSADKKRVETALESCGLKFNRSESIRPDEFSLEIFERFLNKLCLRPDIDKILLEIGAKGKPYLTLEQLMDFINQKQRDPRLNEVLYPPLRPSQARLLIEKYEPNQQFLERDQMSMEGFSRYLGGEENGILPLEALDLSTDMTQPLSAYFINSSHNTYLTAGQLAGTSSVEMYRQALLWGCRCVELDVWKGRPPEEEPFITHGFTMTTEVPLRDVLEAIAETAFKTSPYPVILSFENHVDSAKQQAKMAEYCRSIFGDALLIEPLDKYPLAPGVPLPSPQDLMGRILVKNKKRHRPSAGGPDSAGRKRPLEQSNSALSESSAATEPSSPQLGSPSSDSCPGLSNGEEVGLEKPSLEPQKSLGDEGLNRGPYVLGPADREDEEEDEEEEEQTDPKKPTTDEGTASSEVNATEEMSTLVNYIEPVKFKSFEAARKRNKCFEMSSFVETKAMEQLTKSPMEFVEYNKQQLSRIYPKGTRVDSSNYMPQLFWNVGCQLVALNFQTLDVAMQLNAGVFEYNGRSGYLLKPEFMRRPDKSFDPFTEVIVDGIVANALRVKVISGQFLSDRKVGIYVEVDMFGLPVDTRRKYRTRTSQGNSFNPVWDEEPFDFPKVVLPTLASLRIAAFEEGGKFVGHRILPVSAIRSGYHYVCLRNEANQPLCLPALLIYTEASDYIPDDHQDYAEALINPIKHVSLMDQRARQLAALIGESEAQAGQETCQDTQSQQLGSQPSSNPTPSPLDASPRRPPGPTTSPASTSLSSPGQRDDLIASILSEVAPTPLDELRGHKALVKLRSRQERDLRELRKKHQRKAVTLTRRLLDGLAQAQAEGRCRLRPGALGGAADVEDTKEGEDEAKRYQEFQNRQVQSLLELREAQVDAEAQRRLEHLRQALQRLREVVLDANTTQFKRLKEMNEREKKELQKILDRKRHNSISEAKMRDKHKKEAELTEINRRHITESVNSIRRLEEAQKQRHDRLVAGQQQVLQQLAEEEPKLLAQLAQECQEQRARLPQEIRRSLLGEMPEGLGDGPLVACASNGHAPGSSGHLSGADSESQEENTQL
UHRF1 binding: UHRF1 methyl-DNA binding inhibition. Q96T88. UHRF1 binding to methylated oligo, TR-FRET. inhibition, % at 4.4 µM. 370,000 tested, 0.75% active. AID 687016;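 further: UHRF1 SRA domain binding a hemimethylated CpG hairpin DNA probe; 0% = median of test compound wells and 100% = reference inhibitor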
UHRF1 ctr MBD2: inhibits human UHRF1 binding to methylated oligonucleotide, MBD2 counter-screen. TR-FRET. shares compounds with MBD2 DNA inh. inhibition, % at 4.4 µM. 1,000 tested, 25% active;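 further: UHRF1 SRA domain binding a labeled hemimethylated CpG hairpin DNA; 0% = vehicle only and 100% = reference inhibitor with vehicle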
MBD2 confirm: MBD2-DBD methyl-DNA binding inhibition, TR-FRET confirmation. shares compounds with MBD2 DNA inh. TR-FRET MBD2-DBD binding to methylated oligonucleotide. inhibition, % at 4.4 µM. 1,000 tested, 26% active; in the data active means inhibition above about 14%
Numbers without * were called inactive; i = inactive; nt = no result given. Unless noted, no stated cut-off is given here; in the data, active means inhibition above about 21%; inactive means the rest.

SMILES	PLC-gamma1 inh	LEDGF integ inh	MBD2 DNA inh	PLCb3 inh	UHRF1 binding	UHRF1 ctr MBD2	MBD2 confirm
O=C1CCCN1CC(O)CS(=O)(=O)Cc1ccc(Cl)c(Cl)c1 (stereo not drawn)	8.8	-1.3	15.7*	-0.5	4.1	6.8	3.4
CCCN1CNC(=S)N(c2ccccc2OCC)C1	4.5	2.3	-1.0	1.9	0.5	nt	nt
O=C(OCc1cn(Cc2ccc(F)cc2F)nn1)N1CCCC1	3.4	1.2	6.7	0.0	0.6	nt	nt
Cc1ccc(S(=O)(=O)NN=C2CC(C)(C)OC2(C)C)cc1	2.7	-4.6	0.1	-0.1	-0.3	nt	nt
Cc1cccc(CN2CCN(C3CN(Cc4cn(Cc5cccc(C(F)(F)F)c5)nn4)S(=O)(=O)C3)CC2)c1 (stereo not drawn)	1.1	3.0	14.0*	-1.1	17.7	7.3	11.2
O=C(CN(CCc1ccccc1)S(=O)(=O)c1ccc(F)cc1)N1CCOCC1	0.6	0.1	-1.1	-3.6	1.2	nt	nt
COCCn1c(SCC(=O)Nc2ccccc2OC)nc2ccccc2c1=O	0.5	4.1	3.3	-7.4	3.1	nt	nt
O=C(OC12CCCN(C1)/C(=C/c1ccc(Cl)cc1)C2)C1CCCC1 (stereo not drawn)	-1.0	-2.4	1.9	2.9	-0.7	nt	nt
N#Cc1c(-c2ccccc2Cl)c2c([nH]c1=O)-c1ccccc1OC2	-407.4	1.9	20.6*	i	1.8	4.2	2.5
COC(=O)c1ccc(C(=O)OC)c(NC(=O)Cc2cccs2)c1	-36.5	1.3	16.2*	-56.9	20.0	21.6*	15.4*
C=CCN(C)CC#Cc1ccc(OC)cc1	0.7	-4.0	6.4	-2.1	1.7	nt	nt
CCOC(=O)c1c(/N=C/c2ccc(C)cc2O)sc2c1CCC2	-3.2	-1.1	-3.6	-1.0	-0.3	nt	nt
C=CCn1c(SCC(N)=O)nc2scc(-c3ccc(C)o3)c2c1=O	-4.4	-4.6	14.3*	-9.8	9.9	2.0	0.3
COc1ccc(-n2c(SCC(=O)c3ccc4ccccc4c3)nnc2-c2ccccc2)cc1	0.3	0.6	-2.0	-3.3	-2.5	nt	nt
Cc1ccc(C(=O)c2ccccc2C(=O)O)s1	0.6	-2.9	15.8*	-0.2	25.9*	41.2*	13.7*
O=[N+]([O-])c1ccccc1Nc1ccccc1	-1.0	-7.6	0.4	-2.4	-1.6	nt	nt
O=S1(=O)CC(N2CCCC2)CN1 (stereo not drawn)	-1.0	3.1	14.6*	3.4	15.0	10.1	3.4
Cc1ccccc1NC(=O)c1ccc(CN2CCc3ccccc3C2)cc1	3.2	0.7	33.6*	2.9	0.5	5.5	2.8
COc1ccc(N2CCN(C(=O)c3oc4ccccc4c3NC(=O)Cc3cccc(OC)c3)CC2)cc1	0.3	3.8	4.1	-3.2	23.7*	nt	nt
CNC12CCc3cc(OC)c(OC)c(c31)-c1cc3c(cc1C2)OCO3 (stereo not drawn)	-60.5	11.7	22.8*	-68.7	29.8*	11.2	8.7
Cc1ccc(S(=O)(=O)NNC(=O)c2ccncc2)cc1	2.9	-3.5	22.7*	-0.1	5.0	9.5	6.0
CC(=O)N1CCN(C(=O)c2ccc(CNC(=O)c3cccc(Br)c3)cc2)CC1	1.7	3.7	2.1	1.3	-0.8	nt	nt
O=C(c1cccc(F)c1)N1CCN(S(=O)(=O)c2ccccc2)CC1	1.8	-1.1	-1.7	-0.1	0.2	nt	nt
CN(C)CCN1CCN(C2CN(Cc3cn(Cc4cccc(C(F)(F)F)c4)nn3)S(=O)(=O)C2)CC1 (stereo not drawn)	1.2	8.5	11.1	-3.2	17.9	nt	nt
CCOc1ccc(N=Nc2c(C)noc2C)cc1	0.9	3.1	18.2*	-5.2	26.2*	11.8	2.4
Cc1ccc(S(=O)(=O)N(C)C)cc1NC(=O)CCc1ccccc1	2.0	-1.4	20.5*	-5.1	1.6	7.7	3.4
NCc1cc2c3c(c1)CCCN3CCC2	-16.8	1.4	18.3*	-32.1	16.0	17.1	15.3*
C[N+]1(CC(=O)NNc2c3ccccc3nc3ccccc23)CCOCC1	-32.2	1.0	40.0*	-46.5	28.8*	34.5*	30.6*
